High-throughput results as filed in PubChem.
UGM FP inh: M. tuberculosis UGM enzyme inhibitors, primary screen, biochemical, fluorescence polarization, single point | AID 504406, 2011 | inhibition, % at 10 µM | purified UGM, fluorescence polarization probe displacement | 0.06% of 320,000 active; in the data active = inhibition above about 10%, passing the limit was not always enough
Rv3671c inh: Rv3671c serine protease inhibitors, primary screen, biochemical, fluorescence polarization, M. tuberculosis H37Rv; 0.048% of 320,000 active; AID 2606, 2010; inhibition, % at 5.96 µM; in the data active = inhibition above about 38%;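 note: extracellular domain of Rv3671c used as enzyme; 0% = enzyme with DMSO and 100% = no enzyme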
Target sequence (P9WHR9 whole entry, looked up, the tested form may be a part): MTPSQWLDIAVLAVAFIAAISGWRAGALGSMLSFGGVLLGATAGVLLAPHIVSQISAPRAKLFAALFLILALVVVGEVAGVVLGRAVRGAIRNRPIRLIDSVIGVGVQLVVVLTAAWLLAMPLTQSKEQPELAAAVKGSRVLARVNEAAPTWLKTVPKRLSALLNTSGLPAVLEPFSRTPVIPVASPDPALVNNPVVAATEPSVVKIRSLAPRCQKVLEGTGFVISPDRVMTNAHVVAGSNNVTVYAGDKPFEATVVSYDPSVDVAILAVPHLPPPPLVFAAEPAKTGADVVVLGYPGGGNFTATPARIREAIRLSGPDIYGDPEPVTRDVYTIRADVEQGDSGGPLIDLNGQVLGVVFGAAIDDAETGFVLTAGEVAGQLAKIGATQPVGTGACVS
Mtb betalactam: beta-lactam sensitization of Mtb H37Rv, H37Rv; M. tuberculosis H37Rv growth with meropenem, percent inhibition; 0.27% of 330,000 active; inhibition, % at 25 µM; call rule not given here;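 note: growth measured after seven days incubation then overnight dye step; 0% = bacteria only wells and 100% = bacteria with antibiotic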
GDH-TPI counter-1: GDH-TPI coupling enzyme inhibitors, primary screen, artefact control for M. tuberculosis FBA inhibitor project, biochemical, absorbance, full deck; GDH-TPI coupled enzyme counterscreen, NADH absorbance; inhibition, % at 4.8 µM; 1.2% of 360,000 active; AID 588335, 2011; in the data active = inhibition above about 30%;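 note: 0% = DMSO wells and 100% = wells lacking the enzyme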
FBA Mtb inh: Mtb FBA enzyme inhibitors, primary screen, biochemical, fluorescence, strain H37Rv; purified M. tuberculosis FBA, fluorescence read-out; inhibition, % at 1 µM; 2.3% of 360,000 active;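 note: 0% = vehicle and 100% = reference inhibitor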
Mtb FBA inh conf: M. tuberculosis aldolase blockers, biochemical, fluorescence, strain H37Rv, confirmation | shares compounds with FBA Mtb inh | inhibition, % at 1 µM | 78% of 5,600 active | purified M. tuberculosis FBA, fluorescence read-out;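 note: 0% = vehicle wells and 100% = reference inhibitor wells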
GDH-TPI counter-2: GDH-TPI coupling enzyme inhibitors, artefact control for M. tuberculosis FBA inhibitor project, biochemical, fluorescence, high throughput; 81% of 5,600 active; AID 652141, 2013; GDH-TPI coupled enzyme counterscreen; shares compounds with FBA Mtb inh; inhibition, % at 1 µM; in the data active = inhibition above about 10%
* hit, by the source's call. Only some compounds are listed: those with a hit (about 3.5% of all), similar ones and a draw of the others. Cut-off read from the data, not from the text of the source, unless noted: active = inhibition above about 27%; inactive = the rest.

How did CCCn1c2ccccc2c2nnc(SCC(=O)OC)nc21 do in these assays?
UGM FP inh: 3; Rv3671c inh: -3; Mtb betalactam: 9; GDH-TPI counter-1: 12; FBA Mtb inh: 1

Results for N#Cc1ccc(-c2ccc(OCC(=O)NCCc3ccccc3)cc2)cc1 ?
UGM FP inh: -1; Rv3671c inh: 4; Mtb betalactam: 4; GDH-TPI counter-1: 5; FBA Mtb inh: 38*; Mtb FBA inh conf: 5; GDH-TPI counter-2: 2

How did Cc1cccn2c(=O)c3cc(C(=O)NCc4ccco4)c(=N)n(CCc4ccccc4)c3nc12 do in these assays?
Rv3671c inh: -15; Mtb betalactam: 64; GDH-TPI counter-1: 4; FBA Mtb inh: 53*; Mtb FBA inh conf: 90*; GDH-TPI counter-2: 81*

What do the screens show for `CCN(C(=O)COc1cc(OC)ccc1C(C)=O)C1CCS(=O)(=O)C1` (stereo not given)?
UGM FP inh: -2; Rv3671c inh: 6; Mtb betalactam: 2; GDH-TPI counter-1: 18; FBA Mtb inh: 3

Results for COc1ccc(C2Nc3ccccc3C(=O)N2NC(C)=O)cc1OC (stereo not given) ?
UGM FP inh: -4; Rv3671c inh: 1; Mtb betalactam: 1; GDH-TPI counter-1: -2; FBA Mtb inh: 36*; Mtb FBA inh conf: 36*; GDH-TPI counter-2: 26*

What do the screens show for `O=C(c1ccc(Br)o1)N1CCN(Cc2ccccc2Cl)CC1`?
UGM FP inh: 1; Rv3671c inh: 4; Mtb betalactam: -1; GDH-TPI counter-1: -2; FBA Mtb inh: -2

What do the screens show for `C=CCOc1ccc(/C=C/C(=O)Nc2ccc(C(=O)NC)cc2)cc1`?
UGM FP inh: -2; Rv3671c inh: -18; Mtb betalactam: 5; GDH-TPI counter-1: 23; FBA Mtb inh: 45*; Mtb FBA inh conf: 44*; GDH-TPI counter-2: 37*

Results for COc1ccc(-c2cc(C(=O)O)c3sc(N4CCCCC4)nc3n2)cc1OC ?
UGM FP inh: 0; Rv3671c inh: -2; Mtb betalactam: -7; GDH-TPI counter-1: 20; FBA Mtb inh: 94*; Mtb FBA inh conf: 109*; GDH-TPI counter-2: 67*

How did O=C(O)c1cccc(Nc2ncnc3ccccc23)c1 do in these assays?
UGM FP inh: -3; Rv3671c inh: 2; Mtb betalactam: 2; GDH-TPI counter-1: 14; FBA Mtb inh: 49*; Mtb FBA inh conf: 83*; GDH-TPI counter-2: 78*

What do the screens show for `COc1cc(Cl)ccc1OCc1cc(C(=O)N(C)Cc2cccc3cnccc23)no1`?
UGM FP inh: 0; Rv3671c inh: -12; Mtb betalactam: inconclusive; GDH-TPI counter-1: -4; FBA Mtb inh: 3

Results for Cn1c(=O)n(Cc2ccccc2)c(=O)c2c1nc1n2CCCN1C1CCCCC1 ?
UGM FP inh: -1; Rv3671c inh: 2; Mtb betalactam: 100; GDH-TPI counter-1: 11; FBA Mtb inh: 3

How did COC(=O)C1(C#N)C(c2ccccc2)C1(C(=O)OC)C(=O)OC (stereo not given) do in these assays?
UGM FP inh: -1; Rv3671c inh: -13; Mtb betalactam: -6; GDH-TPI counter-1: -7; FBA Mtb inh: 2

How did COC(=O)Cn1c(=O)c(C(=O)CCl)c(N)n(Cc2ccccc2)c1=O do in these assays?
UGM FP inh: -2; Rv3671c inh: 7; Mtb betalactam: 66; GDH-TPI counter-1: 5; FBA Mtb inh: 1

How did CCCCn1c(NC(C)=O)c(C#N)c2nc3ccccc3nc21 do in these assays?
UGM FP inh: -1; Rv3671c inh: -15; Mtb betalactam: 0; GDH-TPI counter-1: 11; FBA Mtb inh: 59*; Mtb FBA inh conf: 96*; GDH-TPI counter-2: 77*

How did O=C(CN1C(=O)/C(=C\c2ccccc2Br)Oc2ccccc21)NCCCN1CCOCC1 do in these assays?
UGM FP inh: -1; Rv3671c inh: -3; Mtb betalactam: 8; GDH-TPI counter-1: 18; FBA Mtb inh: 41*; Mtb FBA inh conf: 58*; GDH-TPI counter-2: 53*

What do the screens show for `C[C@@H](C(=O)NCCc1ccccc1F)N1C(=O)N2CCc3c([nH]c4ccccc34)[C@@]2(C)C1=O`?
UGM FP inh: 1; Rv3671c inh: -5; Mtb betalactam: -7; GDH-TPI counter-1: -4; FBA Mtb inh: 32*; Mtb FBA inh conf: active; GDH-TPI counter-2: 188*
